According to PubChem BioAssay:
Results with a measured potency or affinity are listed apart. Calls of active or inactive are those of the source. Unless noted, no rule for the calls is given here.

target: Calcium-dependent protein kinase 1 (Plasmodium falciparum (isolate 3D7)) (UniProt P62344); test: PfCDPK1 kinase inhibitors, biochemical, TCAMS library (AID 1159585; cut-off not given, nearly all actives have IC50 up to about 0.98 µM;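 also: inhibitors leave more ATP so luminescence rises with inhibition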); conditions: recombinant PfCDPK1, Kinase-Glo ATP depletion luminescence
Sequence (P62344 whole entry, looked up): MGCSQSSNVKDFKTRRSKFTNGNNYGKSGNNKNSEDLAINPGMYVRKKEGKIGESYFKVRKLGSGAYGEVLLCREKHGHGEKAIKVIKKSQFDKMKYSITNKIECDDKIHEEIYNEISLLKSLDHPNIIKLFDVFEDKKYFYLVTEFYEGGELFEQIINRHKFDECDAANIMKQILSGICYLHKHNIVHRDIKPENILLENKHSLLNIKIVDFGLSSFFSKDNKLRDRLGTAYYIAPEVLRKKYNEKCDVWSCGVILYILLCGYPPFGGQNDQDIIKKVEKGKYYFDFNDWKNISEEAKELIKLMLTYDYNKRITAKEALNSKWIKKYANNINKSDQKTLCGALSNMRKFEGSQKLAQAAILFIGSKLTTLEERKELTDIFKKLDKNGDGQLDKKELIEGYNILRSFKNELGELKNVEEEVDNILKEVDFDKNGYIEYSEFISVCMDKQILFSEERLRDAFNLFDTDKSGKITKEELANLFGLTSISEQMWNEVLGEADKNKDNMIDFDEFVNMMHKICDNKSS

outcome, inactive:
CC(C)COc1ccc(Cl)cc1Cc1ccc(-c2nc3cc(F)c(F)cc3[nH]2)o1
Oc1ccc(CCNc2nc(NCCCOc3cccc(CN4CCCCC4)c3Cl)nc(N3CCNCC3)n2)cc1
O=c1[nH]c2c(cc1CNC1CCCCC1)c(-c1ccc(F)cc1)nn2-c1ccccc1
NC(N)=Nc1ccc(OCCCCCOc2ccc(N=C(N)N)cc2)cc1
COC(=O)c1cccc(CNCc2ccc(-c3ccc(-c4nc5ccc(C(F)(F)F)cc5[nH]4)s3)cc2)c1
COc1ccc2ncc(C#N)c(CCN3CCC(NCc4ccc5c(c4)NC(=O)CO5)CC3)c2c1
CC(Nc1nc(Nc2ccc(F)cc2)nc(SCC(N)=O)n1)c1ccccc1 (stereo not drawn)
Cn1ccnc1CNC(=O)c1ccc(-c2ccc(-c3nc4ccc(C(F)(F)F)cc4[nH]3)s2)cc1
COc1cc2c(cc1S(=O)(=O)c1ccc(NC(=O)c3cccc(C(F)(F)F)c3)cc1)CCN(C)CC2
CCOc1ccc2c(NN=Cc3cccc(F)c3)cc(C)nc2c1
Clc1ccc(OCc2ccccc2)c(-c2nc(-c3nc4ncc(Br)cc4[nH]3)cs2)c1
O=C(CC1CCCC1)Nc1ccc2c(c1)CCC2
Clc1ccccc1CNc1noc(-c2sccc2Br)n1
COc1ccc(NC(=O)Nc2ccc(-c3ccc(-c4nc5ccccc5[nH]4)cc3)cc2)cc1
Nc1cc(-c2cc3c(OCc4ccccc4)cccc3[nH]2)ccn1
CCNc1cc(C(=O)N[C@@H](Cc2ccccc2)[C@H](O)CNC2C3CC4CC(C3)CC2C4)cc(N2CCCCS2(=O)=O)c1 (stereo partly drawn)
CCCNCc1ccc(-c2ccc(CN(C(=O)c3nn(-c4ccccc4)nc3C)C3CCOCC3)cc2)nc1
CN1CCCN(Cc2ccc(-c3cccc(NC(=O)c4cccc(C#N)c4)c3)cc2)CC1
COc1ccc(NC(=O)Nc2cccc(-c3ccc(-c4nc5ccc(C(F)(F)F)cc5[nH]4)cc3)c2)cc1
CCC(C)NS(=O)(=O)c1ccc2nc(Nc3ccc(C)c(Cl)c3)n(C3CCCCC3)c2c1 (stereo not drawn)
COc1ccc(N2CCN(CCCC/C=C/c3ccc(NC(=O)c4cc(Cl)cc(Cl)c4)cc3)CC2)c(OC)c1
CC(C)(C)c1ccc(CN2CCC(NC(=O)c3cc(-c4cccc(C(F)(F)F)c4)cs3)C2)cc1 (stereo not drawn)
COc1ccccc1/C=C/C(=O)NCCC1CCN(CCCCCNC(=O)/C=C/c2ccc(Cl)c(Cl)c2)CC1
O=C(NC1CC1)c1cnc(N2CCC(Oc3ccc(Cl)cc3)CC2)c(Cl)c1
Cc1ccc(C=C2SC(=Nc3ccccc3)NC2=O)c(C)c1
O=C(Nc1cccc(-c2cc3ccccc3[nH]2)c1)C1CCN(Cc2ccccc2O)CC1
C=CCN(c1nc(NC)nc(NCc2c(OC)cccc2OC)n1)C1CCCC1
O=C(/C=C/c1ccc(Cl)c(Cl)c1)NCCCCCN1CCCC(C(=O)Nc2cccc(Cl)c2)C1 (stereo not drawn)
CN(CCCNCc1ccc2ccccc2c1)CCCNCc1ccc2ccccc2c1
Fc1cccc(COc2ccc(Nc3ncnc4sc(C#CC5CCCCN5)cc34)cc2Cl)c1 (stereo not drawn)
COc1ccc(-c2cc(NCc3ccc(-n4ccnc4)cc3)nc(Nc3ccccc3)n2)cc1
Cc1cc(NN=Cc2ccccc2Cl)c2cccc(C)c2n1
Cc1cc(CN2CCC(Nc3ncc(-c4ccsc4)c4nc(C(F)(F)F)ccc34)CC2)no1
O=C(/C=C/c1ccc(Cl)c(Cl)c1)NCCCCN1CCCN(C(=O)Nc2cc(Cl)cc(Cl)c2)CC1
NC1CCN(c2nc(NCCCc3ccc(O)cc3)nc(NCc3ccccc3-c3ccccc3)n2)CC1
O=C(Nc1cccc(C(F)(F)F)c1)Nc1nc2ccc([N+](=O)[O-])cc2s1
CC(=O)Nc1cccc(CNCc2ccc(-c3cnc(N4CCCC(c5ccccc5)C4)nc3)cc2)c1 (stereo not drawn)
CS(=O)(=O)N(c1cccc(F)c1)c1cc(C(=O)N[C@@H](Cc2ccccc2)[C@H](O)CNCc2cccc(C(F)(F)F)c2)cc(N2CCCC2=O)c1
CN(C)CCNC(=O)c1ccc(-c2cnc3ccc(NCc4ccc(Cl)c(Cl)c4)nn23)cc1

target: Plasmodium falciparum protein kinase 6 (PK6, PF3D7_1337100) (UniProt Q8IDW1); test: PfPK6 kinase inhibitors, biochemical, TCAMS library (AID 1159586); conditions: recombinant PfPK6, Kinase-Glo ATP depletion luminescence
Sequence (Q8IDW1 1-305): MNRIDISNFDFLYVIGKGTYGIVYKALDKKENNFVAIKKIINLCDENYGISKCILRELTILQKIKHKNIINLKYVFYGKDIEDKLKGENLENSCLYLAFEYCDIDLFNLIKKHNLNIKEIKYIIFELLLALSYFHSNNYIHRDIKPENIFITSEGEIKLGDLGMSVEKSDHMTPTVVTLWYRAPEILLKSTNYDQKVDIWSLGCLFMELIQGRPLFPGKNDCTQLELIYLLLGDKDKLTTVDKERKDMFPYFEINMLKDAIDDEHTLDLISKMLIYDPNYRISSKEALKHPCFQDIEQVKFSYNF

outcome, inactive:
CC(C)COc1ccc(Cl)cc1Cc1ccc(-c2nc3cc(F)c(F)cc3[nH]2)o1
Oc1ccc(CCNc2nc(NCCCOc3cccc(CN4CCCCC4)c3Cl)nc(N3CCNCC3)n2)cc1
O=c1[nH]c2c(cc1CNC1CCCCC1)c(-c1ccc(F)cc1)nn2-c1ccccc1
NC(N)=Nc1ccc(OCCCCCOc2ccc(N=C(N)N)cc2)cc1
COC(=O)c1cccc(CNCc2ccc(-c3ccc(-c4nc5ccc(C(F)(F)F)cc5[nH]4)s3)cc2)c1
COc1ccc2ncc(C#N)c(CCN3CCC(NCc4ccc5c(c4)NC(=O)CO5)CC3)c2c1
CC(Nc1nc(Nc2ccc(F)cc2)nc(SCC(N)=O)n1)c1ccccc1 (stereo not drawn)
Cn1ccnc1CNC(=O)c1ccc(-c2ccc(-c3nc4ccc(C(F)(F)F)cc4[nH]3)s2)cc1
COc1cc2c(cc1S(=O)(=O)c1ccc(NC(=O)c3cccc(C(F)(F)F)c3)cc1)CCN(C)CC2
CCOc1ccc2c(NN=Cc3cccc(F)c3)cc(C)nc2c1
Clc1ccc(OCc2ccccc2)c(-c2nc(-c3nc4ncc(Br)cc4[nH]3)cs2)c1
O=C(CC1CCCC1)Nc1ccc2c(c1)CCC2
Clc1ccccc1CNc1noc(-c2sccc2Br)n1
COc1ccc(NC(=O)Nc2ccc(-c3ccc(-c4nc5ccccc5[nH]4)cc3)cc2)cc1
Nc1cc(-c2cc3c(OCc4ccccc4)cccc3[nH]2)ccn1
CCNc1cc(C(=O)N[C@@H](Cc2ccccc2)[C@H](O)CNC2C3CC4CC(C3)CC2C4)cc(N2CCCCS2(=O)=O)c1 (stereo partly drawn)
CCCNCc1ccc(-c2ccc(CN(C(=O)c3nn(-c4ccccc4)nc3C)C3CCOCC3)cc2)nc1
CN1CCCN(Cc2ccc(-c3cccc(NC(=O)c4cccc(C#N)c4)c3)cc2)CC1
COc1ccc(NC(=O)Nc2cccc(-c3ccc(-c4nc5ccc(C(F)(F)F)cc5[nH]4)cc3)c2)cc1
CCC(C)NS(=O)(=O)c1ccc2nc(Nc3ccc(C)c(Cl)c3)n(C3CCCCC3)c2c1 (stereo not drawn)
COc1ccc(N2CCN(CCCC/C=C/c3ccc(NC(=O)c4cc(Cl)cc(Cl)c4)cc3)CC2)c(OC)c1
CC(C)(C)c1ccc(CN2CCC(NC(=O)c3cc(-c4cccc(C(F)(F)F)c4)cs3)C2)cc1 (stereo not drawn)
COc1ccccc1/C=C/C(=O)NCCC1CCN(CCCCCNC(=O)/C=C/c2ccc(Cl)c(Cl)c2)CC1
O=C(NC1CC1)c1cnc(N2CCC(Oc3ccc(Cl)cc3)CC2)c(Cl)c1
Cc1ccc(C=C2SC(=Nc3ccccc3)NC2=O)c(C)c1
O=C(Nc1cccc(-c2cc3ccccc3[nH]2)c1)C1CCN(Cc2ccccc2O)CC1
C=CCN(c1nc(NC)nc(NCc2c(OC)cccc2OC)n1)C1CCCC1
O=C(/C=C/c1ccc(Cl)c(Cl)c1)NCCCCCN1CCCC(C(=O)Nc2cccc(Cl)c2)C1 (stereo not drawn)
CN(CCCNCc1ccc2ccccc2c1)CCCNCc1ccc2ccccc2c1
Fc1cccc(COc2ccc(Nc3ncnc4sc(C#CC5CCCCN5)cc34)cc2Cl)c1 (stereo not drawn)
COc1ccc(-c2cc(NCc3ccc(-n4ccnc4)cc3)nc(Nc3ccccc3)n2)cc1
Cc1cc(NN=Cc2ccccc2Cl)c2cccc(C)c2n1
Cc1cc(CN2CCC(Nc3ncc(-c4ccsc4)c4nc(C(F)(F)F)ccc34)CC2)no1
O=C(/C=C/c1ccc(Cl)c(Cl)c1)NCCCCN1CCCN(C(=O)Nc2cc(Cl)cc(Cl)c2)CC1
NC1CCN(c2nc(NCCCc3ccc(O)cc3)nc(NCc3ccccc3-c3ccccc3)n2)CC1
O=C(Nc1cccc(C(F)(F)F)c1)Nc1nc2ccc([N+](=O)[O-])cc2s1
CC(=O)Nc1cccc(CNCc2ccc(-c3cnc(N4CCCC(c5ccccc5)C4)nc3)cc2)c1 (stereo not drawn)
CS(=O)(=O)N(c1cccc(F)c1)c1cc(C(=O)N[C@@H](Cc2ccccc2)[C@H](O)CNCc2cccc(C(F)(F)F)c2)cc(N2CCCC2=O)c1
CN(C)CCNC(=O)c1ccc(-c2cnc3ccc(NCc4ccc(Cl)c(Cl)c4)nn23)cc1
